Experimental data reported in PubChem BioAssay (Tox21).
The source made the active and inactive calls. Calls come from the whole dose curve; as a rule, active = well fitted curve in the direction sought with a large enough effect in the repeat runs; inconclusive = weak or mixed curves; inactive = flat fitted curve, though single readings scatter.

assay: qHTS assay to test for compound auto fluorescence at 460 nm (blue) in HepG2 cell free culture (AID 720685); conditions: Cell-free culture medium, blue autofluorescence 405/460 nm; series mostly up to 91.3 µM; fluorescence, % of fluorescent control: at the top concentration
In short: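 Cell-free plates of MEM plus 10% FBS received 23 nL compound or DMSO vehicle; blue-channel (405/460 nm) intensity scored against triamterene as reference fluorophore.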
% is set by controls: 0 for no effect and ±100 for the full control effect.

Structure (SMILES) | fluorescence, % of fluorescent control | Potency
Cc1cc(NC(=O)C(=O)O)cc(C)c1Oc1ccc(O)c2c1CCC2 | 0.0481% (inactive) | 
CC(C)CC=O | -0.193% (inactive) | 
O=c1c2ccccc2nnn1CCl | 0.0594% (inactive) | 
Cc1ccc(C(C)c2ccc(C)c(C)c2)cc1C | -0.0071% (inactive) | 
C=CCCCCCC | -0.0448% (inactive) | 
CC(=O)N(O)CCCCCNC(=O)CCC(=O)N(O)CCCCCNC(=O)CCC(=O)N(O)CCCCCN | 0.0393% [at 18.6 µM] (inactive) | 
FC(F)(F)C(F)(F)C(F)(F)C(F)(F)C(F)(F)C(F)(F)CCI | 0.0601% [at 46 µM] (inactive) | 
COCCOCCOCCOCCOC | 0.0481% (inactive) | 
CCCCCCCCCC(=O)OCC | -0.0101% (inactive) | 
Cc1ccc(C(=O)C(C)CN2CCCCC2)cc1 (stereo not given) |  | inactive
CCN(CCO)CCCC(C)Nc1ccnc2cc(Cl)ccc12 (stereo not given) | -0.0239% [at 46 µM] (inactive) | 
Cc1cc(CC(=O)O)c(C)n1-c1ccc(Cl)cc1 | 0.522% [at 46 µM] (inactive) | 

assay: qHTS assay to test for compound auto fluorescence at 535 nm (green) in HepG2 cell free culture (AID 720686); conditions: Cell-free medium, green autofluorescence 485/535 nm; series mostly up to 91.3 µM; fluorescence, % of fluorescein control: at the top concentration

Structure (SMILES) | fluorescence, % of fluorescein control | outcome
C=C(C)C(=O)OC(C)C | -0.0792% (inactive) | 
OCC1CC2CC1C1CCC(CO)C21 (stereo not given) | 0.0626% (inactive) | 
CCCCCCCCN(C)C | -0.0626% (inactive) | 
CC[C@H](C)[C@H](N)C(=O)O | -0.043% [at 46 µM] (inactive) | 
CCN(CC)CCc1nc(-c2ccccc2)no1 | -0.0688% [at 18.6 µM] (inactive) | 
CCCCCCCCCCCCCCCC(=O)OC/C=C(C)/C=C/C=C(C)/C=C/C1=C(C)CCCC1(C)C |  | inactive
CC(=O)O[C@H]1C[C@@H]2CC[C@@H]3[C@H](CC[C@@]4(C)[C@H]3C[C@H]([N+]3(C)CCCCC3)[C@@H]4OC(C)=O)[C@@]2(C)C[C@@H]1N1CCCCC1 | -0.0797% [at 46 µM] (inactive) | 
Cc1ccc(C)o1 | 0.0294% (inactive) | 
CC(C)CCCC(C)CCO (stereo not given) | -0.0198% (inactive) | 
COc1ccc2[nH]c(S(=O)Cc3ncc(C)c(OC)c3C)nc2n1 (stereo not given) | 0.0701% [at 46 µM] (inactive) | 
CC(C)c1ccccc1C(C)C | 0.0854% (inactive) | 
NCc1ccccc1 | -0.005% (inactive) | 
CC(C)(C)c1ccc(S)cc1 | -0.005% (inactive) | 
CNS(=O)(=O)Cc1ccc2[nH]cc(CCN(C)C)c2c1 | -0.057% [at 46 µM] (inactive) | 
Cc1c(Cn2ccnc2)c2ccccc2n1CCC(=O)O | 0.0901% [at 46 µM] (inactive) | 
O=[N+]([O-])c1cc[n+]([O-])cc1 | -0.0391% (inactive) | 
CCOc1cc(OCC)c(C(=O)CCC(=O)O)cc1OCC | 0.0323% [at 46 µM] (inactive) | 
O=S(=O)(O)c1ccc(O)c2ncccc12 | 0.0067% (inactive) | 

Structure (SMILES) | fluorescence, % of fluorescein control | outcome
CC[C@]12CCCN3CCc4c(n(c5ccccc45)C(=O)C1)[C@@H]32 | -0.019% [at 18.6 µM] (inactive) | 
CC(C)(C)C(=O)OCOP(=O)(COCCn1cnc2c(N)ncnc21)OCOC(=O)C(C)(C)C | 0.11% [at 46 µM] (inactive) | 
N#CCc1cccc(C(F)(F)F)c1 | -0.178% (inactive) | 
O=C=NC1CCC(CC2CCC(N=C=O)CC2)CC1 (stereo not given) | 0.0103% (inactive) | 
Cc1cc(NC(=O)C(=O)O)cc(C)c1Oc1ccc(O)c2c1CCC2 | -0.0718% (inactive) | 
CC(C)CC=O | -0.0779% (inactive) | 
Nc1ccc(C(=O)Nc2ccccc2N)cc1 | 0.0893% [at 46 µM] (inactive) | 
O=c1c2ccccc2nnn1CCl | 0.0298% (inactive) | 
Cc1ccc(C(C)c2ccc(C)c(C)c2)cc1C | -0.0449% (inactive) | 
C=CCCCCCC | -0.0396% (inactive) | 
CC(=O)N(O)CCCCCNC(=O)CCC(=O)N(O)CCCCCNC(=O)CCC(=O)N(O)CCCCCN | 0.169% [at 18.6 µM] (inactive) | 
FC(F)(F)C(F)(F)C(F)(F)C(F)(F)C(F)(F)C(F)(F)CCI | -0.0142% [at 46 µM] (inactive) | 
COCCOCCOCCOCCOC | 0.0261% (inactive) | 
CCCCCCCCCC(=O)OCC | 0.0403% (inactive) | 
Cc1ccc(C(=O)C(C)CN2CCCCC2)cc1 (stereo not given) |  | inactive
CCN(CCO)CCCC(C)Nc1ccnc2cc(Cl)ccc12 (stereo not given) | -0.064% [at 46 µM] (inactive) | 
Cc1cc(CC(=O)O)c(C)n1-c1ccc(Cl)cc1 | 0.134% [at 46 µM] (inactive) | 

assay: qHTS assay to test for compound auto fluorescence at 460 nm (blue) in HepG2 cells (AID 720687); conditions: autofluorescence 405/460 nm, 1 h; series mostly up to 91.3 µM; fluorescence, % of fluorescent control: at the top concentration
In short: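 HepG2 cells in MEM with 10% FBS, attached overnight at 37 C, were exposed to compound or DMSO for 1 hr at 37 C, 5% CO2. Blue fluorescence was read at 405/460 nm, with triamterene as reference fluorophore.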

Structure (SMILES) | fluorescence, % of fluorescent control | Potency
C=C(C)C(=O)OC(C)C | 0.226% (inactive) | 
OCC1CC2CC1C1CCC(CO)C21 (stereo not given) | -0.126% (inactive) | 
CCCCCCCCN(C)C | -0.0518% (inactive) | 
CC[C@H](C)[C@H](N)C(=O)O | -0.002% [at 46 µM] (inactive) | 
CCN(CC)CCc1nc(-c2ccccc2)no1 | -0.0362% [at 18.6 µM] (inactive) | 
CCCCCCCCCCCCCCCC(=O)OC/C=C(C)/C=C/C=C(C)/C=C/C1=C(C)CCCC1(C)C |  | inactive
CCOC(=O)CC(=O)c1cc(F)c(Cl)nc1Cl | 0.02% [at 95.7 µM] (inactive) | 
CC(=O)O[C@H]1C[C@@H]2CC[C@@H]3[C@H](CC[C@@]4(C)[C@H]3C[C@H]([N+]3(C)CCCCC3)[C@@H]4OC(C)=O)[C@@]2(C)C[C@@H]1N1CCCCC1 | -0.076% [at 46 µM] (inactive) | 
Cc1ccc(C)o1 | 0.0078% (inactive) | 
CC(C)CCCC(C)CCO (stereo not given) | -0.397% (inactive) | 
COc1ccc2[nH]c(S(=O)Cc3ncc(C)c(OC)c3C)nc2n1 (stereo not given) | 0.0989% [at 46 µM] (inactive) | 
NC(=S)N/N=C/c1cccnc1 | -0.0329% [at 46 µM] (inactive) | 
CC(C)c1ccccc1C(C)C | -0.0057% (inactive) | 
NCc1ccccc1 | -0.488% (inactive) | 
CC(C)(C)c1ccc(S)cc1 | 0.272% (inactive) | 
CNS(=O)(=O)Cc1ccc2[nH]cc(CCN(C)C)c2c1 | -0.107% [at 46 µM] (inactive) | 
COc1ccccc1OC(=O)Oc1ccccc1OC | -0.111% [at 46 µM] (inactive) | 
Cc1c(Cn2ccnc2)c2ccccc2n1CCC(=O)O | -0.0171% [at 46 µM] (inactive) | 
O=[N+]([O-])c1cc[n+]([O-])cc1 | -0.335% (inactive) | 

Structure (SMILES) | fluorescence, % of fluorescent control | Potency
CCOc1cc(OCC)c(C(=O)CCC(=O)O)cc1OCC | -0.0292% [at 46 µM] (inactive) | 
O=S(=O)(O)c1ccc(O)c2ncccc12 | 6.7% (inactive) | 
CC[C@]12CCCN3CCc4c(n(c5ccccc45)C(=O)C1)[C@@H]32 | -0.0508% [at 18.6 µM] (inactive) | 
CC(C)(C)C(=O)OCOP(=O)(COCCn1cnc2c(N)ncnc21)OCOC(=O)C(C)(C)C | -0.0159% [at 46 µM] (inactive) | 
N#CCc1cccc(C(F)(F)F)c1 | -0.0452% (inactive) | 
O=C=NC1CCC(CC2CCC(N=C=O)CC2)CC1 (stereo not given) | 0.0973% (inactive) | 
Cc1cc(NC(=O)C(=O)O)cc(C)c1Oc1ccc(O)c2c1CCC2 | 0.0142% (inactive) | 
CC(C)CC=O | -0.0447% (inactive) | 
Nc1ccc(C(=O)Nc2ccccc2N)cc1 | 0.253% [at 46 µM] (inactive) | 
O=c1c2ccccc2nnn1CCl | 0.0167% (inactive) | 
Cc1ccc(C(C)c2ccc(C)c(C)c2)cc1C | -0.0221% (inactive) | 
C=CCCCCCC | -0.134% (inactive) | 
CC(=O)N(O)CCCCCNC(=O)CCC(=O)N(O)CCCCCNC(=O)CCC(=O)N(O)CCCCCN | 0.041% [at 18.6 µM] (inactive) | 
FC(F)(F)C(F)(F)C(F)(F)C(F)(F)C(F)(F)C(F)(F)CCI | -0.0166% [at 46 µM] (inactive) | 
COCCOCCOCCOCCOC | -0.0097% (inactive) | 
CCCCCCCCCC(=O)OCC | 0.0713% (inactive) | 
Cc1ccc(C(=O)C(C)CN2CCCCC2)cc1 (stereo not given) |  | inactive
CCN(CCO)CCCC(C)Nc1ccnc2cc(Cl)ccc12 (stereo not given) | 0.0587% [at 46 µM] (inactive) | 
Cc1cc(CC(=O)O)c(C)n1-c1ccc(Cl)cc1 | 0.791% [at 46 µM] (inactive) | 
